Compounds with a hit are over-represented: about 10% of the library has one in this group of screens.
SW480 rerep – DNA re-replication induction in SW480 cells | SW480 DNA re-replication, Hoechst DNA content imaging, 48 h | Potency, µM (doses to about 46.1 µM), for the others: top-dose re-replication activation, usual class: activators | 340,000 compounds, 1.8% hits | AID 624297; note: % of control where 0% means no effect; nearly all actives have a fitted effect of over 55% in size
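Treated cells incubate 48 hr (37 C, 5% CO2), are stained 40 min with Hoechst, and nuclear fluorescence is enumerated; a rise in nuclei with high DNA signal marks re-replication.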
MCF10A rereplic – induces DNA re-replication in MCF 10a normal breast cells. MCF 10A DNA re-replication, Hoechst nuclear intensity, 48 h. 350,000 compounds, 2.9% hits. Potency, µM (highest dose often 46.1 µM), for inactives: at the highest dose activity, positive = re-replication, most hits filed as activators; note: % of control where 0% means no effect; nearly all actives have a fitted effect of over 50% in size
VP16 counter – Gal4-VP16 reporter inhibition counter-screen | Potency, µM (titrated, usually from 53.6 µM), without a hit: top-dose activity, negative = inhibition, actives largely listed as inhibitors | 310,000 compounds, 3.5% hits | Drosophila S2 Gal4-VP16 UAS-luciferase, luminescence, 20 h | AID 2546;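 note: Gal4-VP16 expression switched on by copper sulfate through the metallothionein promoter; % is set by controls: 0 for no effect and ±100 for the full control effect; nearly all actives have a fitted effect of over 50% in size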
RORg inh – ROR gamma (mouse) transcription inhibition. P51450. Drosophila S2 Gal4-RORgamma UAS-luciferase reporter, 20 h. Potency, µM (series often up to 53.6 µM), without a hit: at the highest dose activity change, negative = inhibition, actives largely listed as inhibitors. 310,000 compounds, 5.4% hits. AID 2551; note: % is set by controls: 0 for no effect and ±100 for the full control effect; nearly all actives have a fitted effect of over 60% in size
Target sequence (P51450 whole entry, looked up, the tested form may be a part): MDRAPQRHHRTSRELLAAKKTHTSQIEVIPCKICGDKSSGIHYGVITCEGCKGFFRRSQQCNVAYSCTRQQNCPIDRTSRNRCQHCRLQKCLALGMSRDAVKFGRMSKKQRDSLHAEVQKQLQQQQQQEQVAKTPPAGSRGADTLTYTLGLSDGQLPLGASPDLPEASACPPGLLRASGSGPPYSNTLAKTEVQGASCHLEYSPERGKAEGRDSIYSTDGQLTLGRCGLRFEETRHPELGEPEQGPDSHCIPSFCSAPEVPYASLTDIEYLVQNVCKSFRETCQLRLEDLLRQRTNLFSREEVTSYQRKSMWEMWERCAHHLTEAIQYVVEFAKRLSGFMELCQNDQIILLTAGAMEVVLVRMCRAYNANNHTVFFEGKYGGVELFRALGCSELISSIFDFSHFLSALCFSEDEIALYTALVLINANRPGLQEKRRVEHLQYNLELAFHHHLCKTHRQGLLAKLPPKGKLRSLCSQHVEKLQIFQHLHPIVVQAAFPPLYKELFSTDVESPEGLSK
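Drosophila Schneider cells stably carrying a metallothionein-driven Gal4 DBD–ROR gamma fusion and a UAS-Photinus luciferase reporter were exposed to compound for 1 hr, then induced with copper sulfate (700 uM final) for 20 hr at ambient temperature before luminescence reading.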
ELG1 DNA repair – inhibitors of ELG1-dependent DNA repair in HEK293T cells | AID 504467 | HEK293T ELG1-luciferase reporter, luminescence, 16 h; DNA damage induced by 5-fluorouridine | Potency, µM (titrated, usually from 46.1 µM), without a hit: at the highest dose activity change, negative = inhibition, hits mostly inhibitors | 330,000 compounds, 2.3% hits; note: % is set by controls: 0 for no effect and ±100 for the full control effect; nearly all actives have a fitted effect of over 55% in size
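Quantitative HTS, concentration-response format. 2,000 cells/well co-treated with 5-fluorouridine and compound, 16 hr in 5% CO2 at 37 °C; ONE-Glo luminescence read after 30 min.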
Numbers without * were called inactive; ? = inconclusive; . = not tested or not shown; [ ] = dose if it differs, or a comment. Calls come from the whole dose curve; as a rule, active = well fitted curve in the direction sought with a large enough effect; inconclusive = small, poorly fitted or top-dose-only effect, or another doubt; inactive = no such curve, though single readings can be large; an effect the other way counts as inactive or inconclusive. Potency is the fitted concentration of half-maximal effect.

SMILES	SW480 rerep	MCF10A rereplic	VP16 counter	RORg inh	ELG1 DNA repair
O=C(N/N=C/c1ccccn1)c1cccc(NC(=O)c2ccccc2Cl)c1	-6%	0%	4%	-21%	-2%
CCCC1=C/C(=C/c2ccc(-c3ccccc3OC)o2)C(=O)O1	23µM*	10µM*	-4%	16%	14%
Cc1cccc(C)c1NC(=S)N(c1ccccc1)C(C)C	-11%	-9%	-7%	-14%	-1%
CC(=O)/C(=N\Nc1cccc(Cl)c1)Sc1nnc(-c2ccccc2)n1-c1ccccc1	1%	?	11µM*	10µM*	-19%
O=C(Nc1ccncc1)c1ccccc1Cl	-6%	0%	-5%	0%	-2%
COc1cc2cc(-c3ccc(OC)c(OC)c3C)nc(N)c2cc1OC	1.6µM*	1.6µM*	.	.	.
CC(NC(=O)c1ccccc1F)C12CC3CC(CC(C3)C1)C2 (stereo unspecified)	-18%	-2%	.	.	-3%
COc1ccccc1Cn1c(=S)[nH]c2cc(C(=O)NC(C)C)ccc2c1=O	?	1%	-10%	0%	?
Cc1[nH]c(C)c(C(=O)/C=C/c2ccc([N+](=O)[O-])cc2)c1C	?	12µM*	?	1.1µM*	-14%
Clc1ccccc1-c1cc(NCc2cccnc2)ncn1	.	.	-11%	16%	.
CCOc1ccccc1-c1nc2c(s1)CCc1onc(-c3ccc(OC)cc3)c1-2	-9%	5%	.	.	.
NS(=O)(=O)c1ccc(N=Nc2c(-c3ccccc3)[nH]n(-c3nc(-c4ccccc4)cs3)c2=O)cc1	2.9µM*	?	-1%	43%	5.2µM*
O=C1Nc2cc(C(=O)NCCCN3CCCC3)ccc2S/C1=C/c1ccccc1F	18µM*	?	-16%	-39%	4%
O=C1COc2ccc(C(=O)COC(=O)/C=C/c3ccco3)cc2N1	2%	8%	.	.	-1%
Cn1c(CN2CCOCC2)nnc1SCc1cccc(F)c1	-21%	1%	6%	-14%	5%
N#C/C(=C\c1ccc(N2CCOCC2)o1)c1nc2ccccc2[nH]1	-2%	3%	0%	16µM*	?
C=CCN(CC=C)c1ccc(N2C(=O)C3CCCCC3C2=O)cc1[N+](=O)[O-] (stereo unspecified)	2%	12%	22µM*	-35%	?
CCN(CC)CCNc1ncnc2c1[nH]c1ccc(OC)cc12	.	.	-1%	23%	-5%
O=S(=O)(Nc1ccc(-c2nc3cccnc3s2)cc1)c1ccc(Cl)s1	-2%	8.2µM*	5%	?	?
COc1ccc(C)cc1NC(=O)c1ccoc1C	-1%	6%	0%	11%	4%
CCOc1ccc(C2=Nn3c(nnc3-c3cccnc3)SC2)cc1	0%	10%	8%	14%[10 µM]	?
O=C(Nc1nnc(-c2ccccc2)o1)Nc1ccccc1Cl	-14%	-1%	-8%	40%	12%
COc1ccc(CN2C(=O)c3cccc4cccc2c34)cc1F	?	21µM*	4%	4%	0%
COc1ccc(Cc2nnc(N/N=C/c3ccc(Br)cc3)[nH]c2=O)cc1OC	1%	1%	-8%	13%	-12%
O=C(CN(c1ccc(F)cc1)S(=O)(=O)c1ccc2c(c1)OCCO2)Nc1ccccc1	-13%	5%	-6%	26%	21µM*
SMILES	SW480 rerep	MCF10A rereplic	VP16 counter	RORg inh	ELG1 DNA repair
COc1ccc(Br)cc1/C=C/C(=O)c1ccc(NC(C)=O)cc1	15µM*	6.5µM*	10µM*	5µM*	15µM*
CC(C)CNC(=O)c1oc2ccccc2c1COc1ccccc1	23%	?	-11%	-8%	9%
O=C1CC(SCc2nc3ccccc3[nH]2)C(=O)N1c1ccc(Cl)cc1 (stereo unspecified)	1%	-1%	6.3µM*	3.5µM*	25%
Cn1c(SCC(=O)NC2CC2)nnc1-c1cccs1	-5%	2%	18µM*	?	?
O=C(Nc1ncc(Cc2ccccc2)s1)C1CCCO1 (stereo unspecified)	-2%	9%	?	?	?
CCCn1c(NC(=O)c2cccc(C)c2C)nc2ccccc21	?	?	2.2µM*	2µM*	-25%
COc1ccc(C2CC(C(F)(F)F)n3nc(C(=O)N(C)Cc4cn(C)nc4C)c(Cl)c3N2)cc1 (stereo unspecified)	0%	-1%	2%	?	-24%
Cc1ccc2sc(N(CCCN(C)C)C(=O)c3ccc(S(=O)(=O)N(C)C4CCCCC4)cc3)nc2c1C	?	23µM*	.	.	-14%
O=C(Nc1nc(-c2cc(Cl)sc2Cl)cs1)c1ccccc1	-1%	21µM*	?	3%	?
COc1ccc2c(c1)OC[C@H]1[C@H]2N2C(=O)c3cc(C)ccc3NC(=O)[C@@]2(C)[C@H]1c1ccccc1	10µM*	?	.	.	-3%
CC1=CC(=O)N(c2ccn(C)n2)C1=O	-129%	8%	13µM*	14µM*	?
COc1cc(C(=O)Oc2cccc(C=O)c2)cc(OC)c1OC	16µM*	2%	11%	-32%	-14%
COC(=O)C1=C(C)N(CCc2cc(OC)c(OC)c(OC)c2)C(=O)N[C@H]1c1cccs1	?	7%	5%	?	-18%
CC(C)N(C)NC(=S)Nc1ccccc1	-1%	0%	?	-42%[10 µM]	18%
Cn1nc(-c2ccccc2)c(CSc2ccccc2Cl)c1Cl	5.8µM*	7.3µM*	0%	-10%	-23%
C/C(O)=C(/C#N)c1nc2ccccc2[nH]1	2%	2%	?	7.9µM*	-1%
CC(=O)/C(=N\Nc1cccc(Cl)c1)Sc1cccc2cccnc12	-6%	4%	?	3.2µM*	12%
Nc1nonc1-n1nnc(C(=O)N/N=C/c2ccccn2)c1-c1ccccc1	94%	15%	.	.	-8%
Cc1ccccc1C(=O)c1cccn1CC(=O)NCCCN1CCc2ccccc2C1	2%	?	-4%	-8%	?
Cc1ccc(Cl)cc1NC(=S)Nn1cnnc1	-10%	-1%	?	13µM*	-1%
Cc1ccc(SC2CC(=O)N(c3ccc4c(c3)OCCO4)C2=O)cc1 (stereo unspecified)	-4%	-5%	?	-84%	-5%
O=C(N/N=C/c1c[nH]c2ccccc12)c1cccc(O)c1	-10%	-10%	16%	5%	?

Compound activity deposited in PubChem by National Center for Advancing Translational Sciences (NCATS).
